From PubChem BioAssay
The list is not random: actives were taken first. Their share in the collection is about 1.3%.
PKA-R2B activ = activates the human PKA-R2B holoenzyme complex; P22694+P31323; PKA-R2B holoenzyme dissociation, Cy5-IP20 fluorescence polarization; R2B truncated from residue 108, S112A mutant; 0% DMSO only, 100% 113 µM cGMP; activation, % at 11.4 µM; hit rate 0.079% among 340,000; AID 504700;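 active = activation above a cutoff set at the mean over all compounds plus 3 SD, cut at about 18% in these data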;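 also: higher means more holoenzyme dissociation and a rise in polarization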
Neddyl block = inhibitors of human cullin neddylation; P61081+Q13564; TR-FRET cullin neddylation, biochemical; inhibition, % at 25 µM; hit rate 0.58% among 360,000; AID 651699; in the data active = inhibition above about 36%
Target sequence (P61081 whole entry, looked up): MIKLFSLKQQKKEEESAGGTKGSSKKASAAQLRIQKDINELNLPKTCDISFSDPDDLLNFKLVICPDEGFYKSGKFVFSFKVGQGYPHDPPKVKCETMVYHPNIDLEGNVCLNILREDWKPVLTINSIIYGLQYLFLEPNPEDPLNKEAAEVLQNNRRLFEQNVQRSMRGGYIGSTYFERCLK
Target sequence (Q13564 whole entry, looked up): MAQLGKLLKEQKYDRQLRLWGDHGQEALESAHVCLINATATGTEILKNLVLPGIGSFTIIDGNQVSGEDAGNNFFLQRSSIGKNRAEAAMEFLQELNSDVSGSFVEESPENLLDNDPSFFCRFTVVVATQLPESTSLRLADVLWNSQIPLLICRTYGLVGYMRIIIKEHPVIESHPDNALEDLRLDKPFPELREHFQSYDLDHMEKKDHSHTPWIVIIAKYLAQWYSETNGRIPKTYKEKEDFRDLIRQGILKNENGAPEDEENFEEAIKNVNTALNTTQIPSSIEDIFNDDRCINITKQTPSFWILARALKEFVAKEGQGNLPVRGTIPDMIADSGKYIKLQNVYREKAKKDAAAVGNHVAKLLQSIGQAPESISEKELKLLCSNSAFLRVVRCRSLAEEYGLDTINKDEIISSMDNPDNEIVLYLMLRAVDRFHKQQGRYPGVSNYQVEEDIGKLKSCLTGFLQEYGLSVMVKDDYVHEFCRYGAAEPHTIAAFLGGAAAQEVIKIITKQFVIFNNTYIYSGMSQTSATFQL
PKA-R1A activ = PKA-R1A complex activation; hit rate 0.083% among 340,000; P00514+P68181; PKA-R1A dissociation, Cy5-IP20 fluorescence polarization; scaled: DMSO 0%, 113 µM cGMP 100%; AID 504707; activation, % at 11.4 µM;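 active = percent activation above the mean of all tested compounds plus 3 SD, cut at about 19% in these data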;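 also: higher means more PKAc released from R1A so a rise in polarization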
Rpn11 block = inhibitors of human proteasome Rpn11; O00487; human 26S proteasome, Ub4-pepOG fluorescence polarization; 20S core pre-blocked with epoxomicin; calls only at 20 µM; hit rate 0.59% among 360,000; AID 588493;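 active = inhibition at 20 µM, scaled to each plate's controls, above about 33%, limit read from the data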
Starred values were filed as active, the others as inactive; ! = a repeat was not active.

`COc1ccc(C(=O)NC(=S)NNC(=O)c2ccccc2C)cc1` gave PKA-R2B activ -2, Neddyl block 41*, PKA-R1A activ -1 and Rpn11 block inactive.
CN1CCN(c2nc(C(N)=O)cc(-c3ccccc3)n2)CC1 was read as PKA-R2B activ -7, Neddyl block 27, PKA-R1A activ -3 and Rpn11 block active.
COc1cc(/C=C/c2cc(C(=O)O)c3ccccc3n2)ccc1OC(F)F was read as PKA-R2B activ -6, Neddyl block 40*, PKA-R1A activ -1 and Rpn11 block inactive.
`COC(=O)c1c(NC(=O)Cc2ccccc2)sc(C)c1C` gave PKA-R2B activ -7, Neddyl block 11, PKA-R1A activ -7 and Rpn11 block inactive.
O=C(NC(CO)(CO)CO)c1coc(=O)c(Br)c1 was read as PKA-R2B activ -11, Neddyl block -11, PKA-R1A activ -6 and Rpn11 block inactive.
For O=C(Nc1cccc2nsnc12)c1ccc2c(c1)OCCO2 the results were PKA-R2B activ -16, Neddyl block 46*, PKA-R1A activ -9 and Rpn11 block inactive.
For O=C(CCn1cnc(-c2ccccc2)c1-c1ccccc1)N/N=C/c1ccccc1O the results were PKA-R2B activ -14, Neddyl block 54*, PKA-R1A activ -1 and Rpn11 block inactive.
Screening CC(C)CN(C(=O)COC(=O)c1cccc2ccccc12)c1c(N)n(Cc2ccccc2)c(=O)[nH]c1=O returned PKA-R2B activ 2, Neddyl block 5, PKA-R1A activ -3 and Rpn11 block inactive.
`CNC(=O)c1c(NC(=O)c2ccco2)sc2c1CCCC2` gave PKA-R2B activ -9, Neddyl block 45*, PKA-R1A activ 4 and Rpn11 block inactive.
N#CC1=C(N)Oc2cc(N)ccc2C1c1ccc(Cl)cc1 (stereo not drawn) was read as PKA-R2B activ 4, Neddyl block 12, PKA-R1A activ -10 and Rpn11 block inactive.
C/C(=N\NC(=O)c1ccc(NS(=O)(=O)c2cccs2)cc1)c1ccc(O)cc1O was read as PKA-R2B activ -4, Neddyl block 42*, PKA-R1A activ 0 and Rpn11 block inactive.
Screening CC1=Nc2ccccc2/C1=C/c1nc(-c2ccc(C)s2)oc1O returned PKA-R2B activ 1, Neddyl block -14 and PKA-R1A activ -5.
`COc1cc(C(=O)Nc2sc3c(c2C(=O)O)CCC3)cc(OC)c1OC` gave PKA-R2B activ -2, Neddyl block 41*, PKA-R1A activ 8 and Rpn11 block inactive.
For Fc1ccc(N2N=C(c3cccs3)CC2c2ccccc2)cc1 (stereo not drawn) the results were PKA-R2B activ 7, PKA-R1A activ 16 and Rpn11 block active.
For CC(C)Oc1ccc(F)cc1-c1cc(C(=O)Nc2ccc(C(C)(C)C)cc2)[nH]n1 the results were Neddyl block 7 and Rpn11 block inactive.
CNC(=S)NC1(C)CCS(=O)(=O)C1 (stereo not drawn) was read as Neddyl block -11 and Rpn11 block inactive.
`COc1ccc(Nc2nc3c(C)cccc3cc2C#N)c(OC)c1` gave PKA-R2B activ -7, Neddyl block -34, PKA-R1A activ 4 and Rpn11 block inactive.
O=C(O)CC(C(=O)O)N1C(=O)/C(=C/c2ccc(-c3nc4ccccc4s3)o2)SC1=S (stereo not drawn) was read as PKA-R2B activ -3, Neddyl block 13, PKA-R1A activ 6 and Rpn11 block active.
Screening O=C1NCC(Nc2ccc(Br)cc2)C(=O)N1 (stereo not drawn) returned PKA-R2B activ -9, Neddyl block 1, PKA-R1A activ -4 and Rpn11 block inactive.
C/C(=N\OCC(=O)OCC(=O)NC(=O)c1ccccc1)c1ccc2c(c1)OCO2 was read as PKA-R2B activ 12, Neddyl block -4, PKA-R1A activ -4 and Rpn11 block inactive.
Screening Cc1nn(C)c2ncc(C(=O)c3cc(F)ccc3O)cc12 returned PKA-R2B activ -7, Neddyl block 1, PKA-R1A activ -2 and Rpn11 block inactive.
CC1(C)CC(=O)c2sc(NC(=O)c3ccco3)nc2C1 was read as PKA-R2B activ 4, Neddyl block -28, PKA-R1A activ -11 and Rpn11 block inactive.
CCOC(=O)CCNCc1ccc(F)cc1 was read as PKA-R2B activ -3, Neddyl block 5, PKA-R1A activ -5 and Rpn11 block inactive.
`CN(C)CCn1c(SCc2ccccc2C#N)nc2c(sc3ccccc32)c1=O` gave PKA-R2B activ 3, Neddyl block 46*, PKA-R1A activ -2 and Rpn11 block inactive.
CCOC(=O)C1CCN(S(=O)(=O)CCNC(=O)c2ccc(F)cc2)CC1 was read as PKA-R2B activ -1, Neddyl block 4, PKA-R1A activ -9 and Rpn11 block inactive.
Screening COc1ccc(C(=O)Nc2ccc3oc(-c4cccnc4)nc3c2)cc1OC returned PKA-R2B activ -12, Neddyl block 41*, PKA-R1A activ -1 and Rpn11 block inactive.
O=C(O)c1cccc(N2CCCC2)c1 was read as PKA-R2B activ -11, Neddyl block 39*, PKA-R1A activ -16 and Rpn11 block inactive.
For COc1cccc2cc(-c3nc(-c4cccs4)cs3)c(=O)oc12 the results were PKA-R2B activ 4, Neddyl block 46* and PKA-R1A activ 4.
For CCc1nnc(NC(=O)CSc2sc3c(O)cc(=O)[nH]c3c2C#N)s1 the results were PKA-R2B activ 10, Neddyl block 4, PKA-R1A activ -8 and Rpn11 block active.
`O=C1OCc2cccc([N+](=O)[O-])c21` gave PKA-R2B activ -4, Neddyl block -32, PKA-R1A activ -5 and Rpn11 block inactive.
`N[C@@H](Cc1cc(I)c(Oc2ccc(O)c(I)c2)c(I)c1)C(=O)O` gave PKA-R2B activ -10, Neddyl block -5, PKA-R1A activ -20 and Rpn11 block active!.
Screening CC1=C(C(=O)N(C(C)C)C(C)C)CC(CC(=O)NC(c2ccccc2)c2ccccc2)C(=O)N1CCCN1CCCC1=O (stereo not drawn) returned Neddyl block 10 and Rpn11 block inactive.
Screening CN1c2ccccc2C(C)(C)C12C=Cc1cc(O)ccc1O2 (stereo not drawn) returned PKA-R2B activ 2, Neddyl block -7, PKA-R1A activ -8 and Rpn11 block active.
`COC(=O)c1sc(-c2ccc(C(C)(C)C)cc2)cc1NC(=O)c1ccccc1C(=O)O` gave PKA-R2B activ 6, Neddyl block 70*, PKA-R1A activ -11 and Rpn11 block inactive.
For COc1ccc(C2/C(=C(/O)c3ccc(C)cc3)C(=O)C(=O)N2CCCN2CCOCC2)cc1 (stereo not drawn) the results were PKA-R2B activ 2, Neddyl block -16, PKA-R1A activ 7 and Rpn11 block inactive.
